HT1080 IDH1KD tx: toxicity to HT-1080 IDH1 knockdown cells (counter line); HT-1080 IDH1 knockdown viability, ATP luminescence, 48 h; 360,000 compounds, 2% hits; AID 686971; Potency, µM (highest dose often 46.1 µM), inactives show at the top dose activity, negative = toxicity, most hits filed as cytotoxic;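 also: potency is read from the fitted curve at half-maximal effect; 0% = DMSO wells and -100% = cell-free medium wells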
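In this qHTS, HT-1080 cells depleted of IDH1 are exposed for 48 h at 37 °C to compound titrations. Toxicity is scored from CellTiter-Glo luminescence, with DMSO as full viability and medium alone as none.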
uPA surface inh: inhibitors of cell surface uPA generation. 330,000 compounds, 0.31% hits. Potency, µM (highest dose often 38.3 µM), for the others: at the top dose activity change, negative = inhibition, hits mostly inhibitors. cell surface uPA generation assay, qHTS; active = well fitted inhibition curve with a large enough effect; inconclusive = small, poorly fitted or top-dose-only effect; inactive = no such curve, though single readings can be large or run the other way; tested in mouse RAW 264.7 cells; also: potency is read from the fitted curve at half-maximal effect; nearly all actives have a fitted effect of over 55% in size
HT1080NT lethal: kills 2HG-producing HT-1080-NT fibrosarcoma cells; HT-1080-NT fibrosarcoma viability, CellTiter-Glo ATP luminescence, 48 h; Potency, µM (series often up to 46.1 µM), without a hit: at the highest dose activity, negative = less viability, usual class: cytotoxic; 360,000 compounds, 1.6% hits; AID 686970;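 also: NT is the 2HG producing partner of a matched IDH1 knockdown line; potency is read from the fitted curve at half-maximal effect; 0% = DMSO-treated cells and -100% = media-only wells without cells; nearly all actives have a fitted effect of over 55% in size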
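Viability by CellTiter-Glo luminescence after 48 h compound exposure at 37C of HT-1080-NT cells (750/well, RPMI, 5% FBS). % activity scaled between DMSO wells and medium-only wells, then curve-fitted and categorized by curve class.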
TDP1 cell CPT: growth inhibition of DT40 Tdp1-/-;hTDP1 cells with camptothecin (screen for TDP1 inhibitors). chicken DT40 Tdp1-/-;hTDP1 cells + 20 nM CPT, ATP luminescence, 48 h. Potency, µM (titrated, usually from 46.2 µM), without a hit: at the top dose activity change, negative = growth inhibition, hits mostly inhibitors. 420,000 compounds, 12% hits; also: potency is read from the fitted curve at half-maximal effect; nearly all actives have a fitted effect of over 55% in size
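Cell growth measured by CellTiter-Glo luminescence after a minimum 48 h, 37 C compound exposure with 20 nM CPT in Tdp1-knockout DT40 cells stably expressing hTDP1, seeded 400/well; qHTS titration format.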
TDP1 cell noCPT: qHTS for Inhibitors of human tyrosyl-DNA phosphodiesterase 1 (TDP1): qHTS in cells in absence of CPT. DT40 Tdp1-/- hTDP1 cells, no CPT, ATP luminescence, 48 h. AID 686978, 2013. Potency, µM (highest dose often 46.2 µM), for the others: at the highest dose activity change, negative = growth inhibition, most hits filed as inhibitors. 420,000 compounds, 15% hits; also: potency is read from the fitted curve at half-maximal effect; nearly all actives have a fitted effect of over 55% in size
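Cells were dispensed at 400 per well, compounds added by pin tool, plates incubated ≥48 hr at 37 °C, then CellTiter-Glo added for 30 min at room temperature before luminescence reading. Line: DT40 Tdp1-/- complemented with hTDP1; camptothecin omitted.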
IL-1B inflam inh: inflammasome signaling inhibition, IL-1 beta readout | THP-1 LPS/ATP IL-1B secretion, AlphaLISA, 16 h; hits give low values | activity change, % at 57.5 µM | 360,000 compounds, 4.7% hits; in the data active = activity change below about -50%; inconclusive = mostly about -30% to -49%
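Secreted IL-1B measured by AlphaLISA bead assay after 16 h compound exposure of THP-1 cells; compounds (final up to 57.5 uM) added 1 h before LPS (250 ng/mL) and ATP (1.25 mM) stimulation; lower signal means less secretion.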
The depositor's hits bear a star; ? = inconclusive; . = no result shown. Sampled rows, rich in hits. Any-hit rate of the full collection: about 19%. Unless noted, calls follow the shape of the dose curve; as a rule, active = well fitted curve in the direction sought with a large enough effect; inconclusive = small, poorly fitted or top-dose-only effect, or another doubt; inactive = no such curve, though single readings can be large; an effect the other way counts as inactive or inconclusive. Unless noted, % is scaled to controls: 0 for no effect and ±100 for the full control effect.

SMILES | HT1080 IDH1KD tx | uPA surface inh | HT1080NT lethal | TDP1 cell CPT | TDP1 cell noCPT | IL-1B inflam inh
C[C@@H](CN1C2=NC[C@H](Cc3ccccc3)N2C[C@H]1Cc1ccc(O)cc1)NC(=O)CCC1CCCCC1 | ? | 7% | ? | 7.3µM* | 12µM* | ?
COc1ccc(-c2c3c(nc4sc(C(=O)Nc5cccc(OC)c5)c(N)c24)CC(C)(C)CC3=O)cc1 | . | . | . | ? | 13µM* | .
Cc1csc2sc(-c3ccnc(SCC(=O)NCc4ccccc4)n3)c(C)c12 | 2.3µM* | -2% | 3.3µM* | 0.73µM* | 0.73µM* | 75
O=C(Cn1nnnc1-c1ccccc1F)Nc1ccc(F)c(F)c1 | . | . | . | -27% | -21% | .
C/C=C/c1cccc(-c2nc(C(=O)NC3CCC3)cc3c2[C@@H](CCO)N(S(=O)C(C)(C)C)C3)c1 (stereo partly drawn) | -3% | . | 5% | ? | ? | .
COc1ccc(C2CC(=O)NC(NC(=O)c3ccc(Br)cc3)=N2)c(OC)c1OC (stereo not drawn) | . | . | . | -9% | -9% | .
COCCCN1C(=O)C(CC(=O)NCC2CCCCC2)CC(C(=O)N2CCOCC2)=C1C (stereo not drawn) | 1% | . | 2% | 3% | 4% | -2
CN(C(=O)c1cccc(NC(=O)Cc2cccc(NC(=O)C3CCCN(C(=O)C4CCC4)C3)c2)c1)C1CCC1 (stereo not drawn) | 3% | 13% | 0% | ? | 23µM* | 7
COc1ccc(Cl)cc1C=CC=Nc1ccccc1O | -18% | -8% | -13% | 23µM* | 18µM* | ?
O=C(CN1C(=O)c2cccnc2Oc2ccc(Cl)cc21)NCCCc1ccccc1 | 12% | 8% | 18% | 23µM* | ? | -8
COc1ccc(C(=O)Nc2ccc(N3CCN(c4ccccc4)CC3)c(C(=O)O)c2)cc1 | . | . | . | 0% | -9% | .
O=C(/C=C/Nc1ccccc1)c1ccc(Cl)cc1Cl | 2% | 10µM* | 9% | -22% | ? | -11
COc1ccc(NC(=S)N(Cc2ccc(C(=O)O)cc2)Cc2ccc(OC)c(OC)c2)cc1 | 15% | -2% | 0% | 11% | 9% | -15
CCS(=O)(=O)Nc1cccc(C2=NN(C(=O)c3ccco3)C(c3ccco3)C2)c1 (stereo not drawn) | ? | -18% | ? | 4.6µM* | 2.6µM* | -22
CCCCN(CC)c1nc(-c2ccncc2)nc2ccccc12 | ? | -2% | ? | 16µM* | ? | -15
CCCCC(Br)C(=O)Nc1ccc(S(=O)(=O)Nc2cc(C)nc(C)n2)cc1 (stereo not drawn) | 3% | 0% | -1% | -3% | -29% | 5
S=C1SCN(Cc2ccccc2)CN1Cc1ccco1 | 6% | . | 8% | ? | ? | 19
CC(C)(C)c1ccc(C(=O)Nc2cccc3c(=O)[nH][nH]c(=O)c23)cc1 | -13% | -6% | 0% | 2% | -6% | 10
COc1ccc2c(c1)[C@]1(C)CCC(=O)C[C@H]1CC2 | . | . | . | -12% | -24% | .
O=C(c1csnn1)N1CCC[C@@]2(CCN(c3ccccn3)C2)C1 | . | . | . | 4% | -3% | .
O=C(NCc1ccccc1OC(F)(F)F)C1CCC(=O)N(Cc2ccccn2)C1 (stereo not drawn) | 6% | 6% | 8% | 16µM* | ? | 14

High-throughput results deposited in PubChem BioAssay by National Center for Advancing Translational Sciences (NCATS).
